According to the supplement of paper PMC10849652:
The full data set covers some 7,900 targets. This sample favours those with a hit. About 0.6% of all pairs of compound and target were hits. Values without a mark were called inactive.

Legend:
Test in all cases: log2 fold change, soluble protein after heating vs DMSO (PISA); higher = thermal stabilisation; K562 cells, 10 uM, 30 min; active = over 0.2 and 3.5 SD of the protein, either way, in both replicates (recomputed)
[1] = compound: CC1=C(C=C(C=C1)NC(=O)C2=CC(=CC=C2)C(C)(C)C#N)NC3=CC4=C(C=C3)N=CN(C4=O)C
Method in brief: (§1)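 Quantification of soluble protein used TMTpro 16plex LC-MS/MS, with channel sums equalised. Samples were the supernatant after 21,000xg for 90 min of pooled aliquots from K562 cells (2×10^6 cells/mL) treated with 10 μM compound for 30 min, heated for 3 min over 48°C-58°C, and extracted in PBS with 0.5% NP-40 at 4°C. Values, from duplicates, describe thermal stability against control samples on a log2 fold-change scale.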

[2] = compound: CC1=C(C=C(C=C1)NC(=O)C2=CC(=CC=C2)N(C)C)NC(=O)C3=CC=C(C=C3)O
Method in brief: as §1

[3] = compound: CC1=CC=C(C=C1)SC2=C3C=C(SC3=CN=C2)C(=O)N
Method in brief: as §1

[4] = compound: CC1=NC(=CC=C1)C2=C(N=C(N2)C(C)(C)C)C3=CC4=NC=CN=C4C=C3
Method in brief: as §1

Nexturastat A = compound: CCCCN(Cc1ccc(C(=O)NO)cc1)C(=O)Nc1ccccc1 [Nexturastat A]
Method in brief: as §1

vemurafenib = compound: CCCS(=O)(=O)Nc1ccc(F)c(C(=O)c2c[nH]c3ncc(-c4ccc(Cl)cc4)cc23)c1F [vemurafenib]
Method in brief: as §1

[5] = compound: CCCS(=O)(=O)Nc1ccc(F)c(C(=O)c2c[nH]c3ncc(Cl)cc23)c1F
Method in brief: as §1

[6] = compound: CCCc1cc(C)[nH]c(=O)c1CNC(=O)c1cc(-c2ccnc(N3CCN(C)CC3)c2)cc2c1cnn2C(C)C
Method in brief: as §1

givinostat = compound: CCN(CC)Cc1ccc2cc(COC(=O)Nc3ccc(C(=O)NO)cc3)ccc2c1 [givinostat]
Method in brief: as §1

barasertib = compound: CCN(CCCOc1ccc2c(Nc3cc(CC(=O)Nc4cccc(F)c4)[nH]n3)ncnc2c1)CCOP(=O)(O)O [barasertib]
Method in brief: as §1

[7] = compound: CC[C@@H]1C(=O)N(C)c2cnc(Nc3ccc(C(=O)NC4CCN(C)CC4)cc3OC)nc2N1C1CCCC1
Method in brief: as §1

volasertib = compound: CC[C@@H]1C(=O)N(C)c2cnc(Nc3ccc(C(=O)N[C@H]4CC[C@H](N5CCN(CC6CC6)CC5)CC4)cc3OC)nc2N1C(C)C [volasertib]
Method in brief: as §1

[8] = compound: CC[C@H](C)N1C=C(C2=C(C=C(C=C21)C3=CN=C(C=C3)N4CCNCC4)C(=O)NCC5=C(C=C(NC5=O)C)C)C
Method in brief: as §1

epoxomicin = compound: CC[C@H](C)[C@@H](C(=O)N[C@@H]([C@@H](C)O)C(=O)N[C@@H](CC(C)C)C(=O)[C@]1(CO1)C)NC(=O)[C@H]([C@@H](C)CC)N(C)C(=O)C [epoxomicin]
Method in brief: as §1

[9] = compound: CCn1c(C(=O)N(C2CC2)C2CC2)cc2c3c(ncn3C)c(Nc3cc(C)n(C)n3)nc21
Method in brief: as §1

[10] = compound: CCn1cc(-c2ccnc3[nH]c(-c4cccc(CN(C)C)c4)cc23)c(-c2ccc(NC(=O)N(C)C)cc2)n1
Method in brief: as §1

[11] = compound: CN(C)CC(=O)Nc1ccc2[nH]c(=O)c3ccccc3c2c1
Method in brief: as §1

rosiglitazone = compound: CN(CCOC1=CC=C(C=C1)C[C@H]2C(=O)NC(=O)S2)C3=CC=CC=N3 (racemic) [rosiglitazone]
Method in brief: as §1

[12] = compound: CN1C2=C(C3=C1C(=O)N(N=C3)CC4=CC(=CC=C4)N)SC(=C2)S(=O)C
Method in brief: as §1

[13] = compound: CN1CCC(CNc2ccc3ncc(-c4cccc(OC(F)(F)F)c4)n3n2)CC1
Method in brief: as §1

UniProt O95232, sequence (O95232 whole entry, looked up): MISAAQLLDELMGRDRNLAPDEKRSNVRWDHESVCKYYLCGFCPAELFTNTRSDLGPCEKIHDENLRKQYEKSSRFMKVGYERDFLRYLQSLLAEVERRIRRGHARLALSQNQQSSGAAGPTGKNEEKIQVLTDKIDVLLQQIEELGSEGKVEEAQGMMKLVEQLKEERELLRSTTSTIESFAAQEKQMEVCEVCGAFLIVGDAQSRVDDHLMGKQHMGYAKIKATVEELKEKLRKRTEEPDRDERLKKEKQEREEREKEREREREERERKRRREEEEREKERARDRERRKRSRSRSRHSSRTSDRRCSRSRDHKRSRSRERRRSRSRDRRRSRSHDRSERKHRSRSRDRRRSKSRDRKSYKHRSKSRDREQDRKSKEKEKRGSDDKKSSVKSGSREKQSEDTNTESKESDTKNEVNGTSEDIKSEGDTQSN
UniProt Q03252, sequence (Q03252 whole entry, looked up): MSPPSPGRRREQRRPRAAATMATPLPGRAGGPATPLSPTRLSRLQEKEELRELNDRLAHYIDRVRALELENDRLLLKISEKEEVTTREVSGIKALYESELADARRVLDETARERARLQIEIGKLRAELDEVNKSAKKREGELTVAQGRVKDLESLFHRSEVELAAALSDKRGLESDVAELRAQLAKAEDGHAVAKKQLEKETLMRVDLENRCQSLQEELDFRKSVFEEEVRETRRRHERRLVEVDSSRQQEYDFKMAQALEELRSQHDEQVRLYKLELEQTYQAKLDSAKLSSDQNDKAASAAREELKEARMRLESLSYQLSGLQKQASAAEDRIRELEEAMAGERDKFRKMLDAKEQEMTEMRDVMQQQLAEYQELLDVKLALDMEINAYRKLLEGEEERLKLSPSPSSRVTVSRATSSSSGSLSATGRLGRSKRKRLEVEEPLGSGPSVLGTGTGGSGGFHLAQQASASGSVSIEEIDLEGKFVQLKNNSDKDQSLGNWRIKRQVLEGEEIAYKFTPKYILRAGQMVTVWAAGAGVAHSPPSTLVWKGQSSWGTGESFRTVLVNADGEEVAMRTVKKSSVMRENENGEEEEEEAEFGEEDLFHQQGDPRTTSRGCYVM
UniProt Q9HCC0, sequence (Q9HCC0 whole entry, looked up): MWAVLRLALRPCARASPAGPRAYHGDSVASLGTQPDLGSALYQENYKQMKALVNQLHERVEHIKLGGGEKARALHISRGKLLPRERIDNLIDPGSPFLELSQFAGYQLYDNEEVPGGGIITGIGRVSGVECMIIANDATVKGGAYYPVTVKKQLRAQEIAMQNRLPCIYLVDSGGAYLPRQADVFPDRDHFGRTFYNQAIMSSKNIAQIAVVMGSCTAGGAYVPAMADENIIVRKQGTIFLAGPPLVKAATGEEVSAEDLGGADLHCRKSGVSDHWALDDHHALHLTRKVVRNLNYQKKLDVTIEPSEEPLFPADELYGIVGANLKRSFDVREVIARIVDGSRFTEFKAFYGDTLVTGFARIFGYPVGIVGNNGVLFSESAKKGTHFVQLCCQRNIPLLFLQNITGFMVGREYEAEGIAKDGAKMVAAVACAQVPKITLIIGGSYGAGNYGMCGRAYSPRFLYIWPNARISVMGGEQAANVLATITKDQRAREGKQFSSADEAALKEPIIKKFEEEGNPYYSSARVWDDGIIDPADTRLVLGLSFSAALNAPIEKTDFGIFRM
UniProt Q86WA8, sequence (Q86WA8 whole entry, looked up): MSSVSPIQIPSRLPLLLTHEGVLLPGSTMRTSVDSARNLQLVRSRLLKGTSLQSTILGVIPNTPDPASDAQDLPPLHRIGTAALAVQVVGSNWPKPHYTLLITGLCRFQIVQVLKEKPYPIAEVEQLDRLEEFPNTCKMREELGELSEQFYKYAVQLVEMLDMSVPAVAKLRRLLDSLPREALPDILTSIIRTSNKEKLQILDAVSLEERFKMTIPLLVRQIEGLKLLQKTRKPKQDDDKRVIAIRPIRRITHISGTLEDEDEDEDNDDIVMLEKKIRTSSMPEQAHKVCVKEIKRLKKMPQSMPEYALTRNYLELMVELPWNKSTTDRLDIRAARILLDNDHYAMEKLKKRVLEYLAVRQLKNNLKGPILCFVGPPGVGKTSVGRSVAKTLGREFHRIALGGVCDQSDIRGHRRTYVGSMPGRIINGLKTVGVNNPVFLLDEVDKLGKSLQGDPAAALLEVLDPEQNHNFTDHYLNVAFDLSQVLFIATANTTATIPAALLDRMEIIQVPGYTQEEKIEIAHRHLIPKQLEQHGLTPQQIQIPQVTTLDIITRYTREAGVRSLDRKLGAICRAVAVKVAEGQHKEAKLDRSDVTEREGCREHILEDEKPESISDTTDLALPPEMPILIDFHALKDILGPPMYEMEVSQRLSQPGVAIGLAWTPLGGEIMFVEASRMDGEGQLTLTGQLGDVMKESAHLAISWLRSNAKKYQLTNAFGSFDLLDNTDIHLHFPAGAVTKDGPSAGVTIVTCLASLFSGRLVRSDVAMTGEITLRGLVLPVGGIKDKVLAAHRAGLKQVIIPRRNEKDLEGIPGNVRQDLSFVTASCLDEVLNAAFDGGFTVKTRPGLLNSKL
UniProt Q7LBC6, sequence (Q7LBC6 whole entry, looked up): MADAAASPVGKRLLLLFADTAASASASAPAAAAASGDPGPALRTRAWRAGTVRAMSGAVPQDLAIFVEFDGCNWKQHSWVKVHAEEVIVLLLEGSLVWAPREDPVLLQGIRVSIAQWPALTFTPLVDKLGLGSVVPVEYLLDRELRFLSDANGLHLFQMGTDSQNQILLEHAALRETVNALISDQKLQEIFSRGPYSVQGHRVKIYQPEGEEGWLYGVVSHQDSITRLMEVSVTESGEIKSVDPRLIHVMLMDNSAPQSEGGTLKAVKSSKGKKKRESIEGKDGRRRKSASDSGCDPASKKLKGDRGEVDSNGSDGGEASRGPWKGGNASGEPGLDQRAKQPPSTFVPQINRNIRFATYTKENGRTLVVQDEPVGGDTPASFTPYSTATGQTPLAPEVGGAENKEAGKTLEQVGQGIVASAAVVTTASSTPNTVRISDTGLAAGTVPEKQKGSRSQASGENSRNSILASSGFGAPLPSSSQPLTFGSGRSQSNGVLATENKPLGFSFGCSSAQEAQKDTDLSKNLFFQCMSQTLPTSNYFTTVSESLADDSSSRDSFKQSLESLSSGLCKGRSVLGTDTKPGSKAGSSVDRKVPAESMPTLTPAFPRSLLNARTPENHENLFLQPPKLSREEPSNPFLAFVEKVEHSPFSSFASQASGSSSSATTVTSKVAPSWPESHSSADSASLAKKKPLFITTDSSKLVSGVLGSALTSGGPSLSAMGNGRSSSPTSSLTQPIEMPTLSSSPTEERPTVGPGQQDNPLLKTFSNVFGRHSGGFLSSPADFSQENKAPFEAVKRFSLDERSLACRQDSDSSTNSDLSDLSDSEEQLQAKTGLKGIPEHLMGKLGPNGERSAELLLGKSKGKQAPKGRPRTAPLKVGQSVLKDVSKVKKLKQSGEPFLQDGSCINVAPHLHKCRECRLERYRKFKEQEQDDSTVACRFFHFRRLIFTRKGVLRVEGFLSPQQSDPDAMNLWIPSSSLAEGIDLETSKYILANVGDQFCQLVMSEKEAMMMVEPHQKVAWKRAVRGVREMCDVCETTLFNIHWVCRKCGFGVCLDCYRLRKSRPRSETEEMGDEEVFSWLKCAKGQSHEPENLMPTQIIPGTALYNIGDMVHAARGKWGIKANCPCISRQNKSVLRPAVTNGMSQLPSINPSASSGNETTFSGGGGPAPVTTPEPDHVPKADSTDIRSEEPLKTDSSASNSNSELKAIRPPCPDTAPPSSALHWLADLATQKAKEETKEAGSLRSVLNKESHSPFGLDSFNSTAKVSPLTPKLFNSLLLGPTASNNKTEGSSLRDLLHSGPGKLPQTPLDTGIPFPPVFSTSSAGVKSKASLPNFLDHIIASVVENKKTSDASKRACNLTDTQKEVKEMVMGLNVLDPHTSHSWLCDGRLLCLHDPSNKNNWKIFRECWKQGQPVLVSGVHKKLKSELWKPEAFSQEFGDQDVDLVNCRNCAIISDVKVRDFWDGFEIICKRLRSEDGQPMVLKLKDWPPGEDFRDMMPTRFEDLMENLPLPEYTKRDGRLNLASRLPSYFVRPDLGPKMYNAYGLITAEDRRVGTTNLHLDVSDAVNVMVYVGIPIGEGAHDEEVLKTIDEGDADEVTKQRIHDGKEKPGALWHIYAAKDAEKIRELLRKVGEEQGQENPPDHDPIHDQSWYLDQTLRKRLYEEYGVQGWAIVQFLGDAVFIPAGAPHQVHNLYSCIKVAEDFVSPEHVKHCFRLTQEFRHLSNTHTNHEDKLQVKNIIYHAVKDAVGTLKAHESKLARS
UniProt Q9H0C8, sequence (Q9H0C8 whole entry, looked up): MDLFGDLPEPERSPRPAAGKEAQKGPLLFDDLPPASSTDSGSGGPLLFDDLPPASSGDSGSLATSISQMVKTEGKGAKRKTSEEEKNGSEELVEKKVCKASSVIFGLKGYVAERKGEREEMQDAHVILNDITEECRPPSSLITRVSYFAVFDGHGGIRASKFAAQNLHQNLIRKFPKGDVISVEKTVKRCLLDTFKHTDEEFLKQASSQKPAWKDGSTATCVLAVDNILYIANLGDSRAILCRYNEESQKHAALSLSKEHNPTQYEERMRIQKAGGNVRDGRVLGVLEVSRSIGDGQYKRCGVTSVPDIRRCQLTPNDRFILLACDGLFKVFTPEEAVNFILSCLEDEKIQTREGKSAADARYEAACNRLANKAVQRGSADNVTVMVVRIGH
UniProt Q6N075, sequence (Q6N075 whole entry, looked up): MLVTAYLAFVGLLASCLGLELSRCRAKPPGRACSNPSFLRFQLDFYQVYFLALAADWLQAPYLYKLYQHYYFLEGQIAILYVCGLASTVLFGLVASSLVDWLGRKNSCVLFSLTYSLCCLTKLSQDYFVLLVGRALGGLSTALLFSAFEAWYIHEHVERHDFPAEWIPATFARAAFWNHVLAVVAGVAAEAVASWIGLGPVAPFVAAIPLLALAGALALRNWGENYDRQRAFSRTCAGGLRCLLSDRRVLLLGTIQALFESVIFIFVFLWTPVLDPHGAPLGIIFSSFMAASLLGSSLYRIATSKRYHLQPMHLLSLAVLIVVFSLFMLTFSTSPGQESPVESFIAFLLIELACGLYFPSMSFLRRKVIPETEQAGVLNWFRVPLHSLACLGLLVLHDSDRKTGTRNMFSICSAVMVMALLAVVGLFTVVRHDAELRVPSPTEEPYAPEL

| Target | log2 fold change [1] | log2 fold change [2] | log2 fold change [3] | log2 fold change [4] | log2 fold change (Nexturastat A) | log2 fold change (vemurafenib) | log2 fold change [5] | log2 fold change [6] | log2 fold change (givinostat) | log2 fold change (barasertib) | log2 fold change [7] | log2 fold change (volasertib) | log2 fold change [8] | log2 fold change (epoxomicin) | log2 fold change [9] | log2 fold change [10] | log2 fold change [11] | log2 fold change (rosiglitazone) | log2 fold change [12] | log2 fold change [13] |
| --- | --- | --- | --- | --- | --- | --- | --- | --- | --- | --- | --- | --- | --- | --- | --- | --- | --- | --- | --- | --- |
| MFSD5 isoform 2 (UniProt Q6N075) | 0.038 | 0.015 | -0.078 | 0.064 | -0.014 | 0.023 | -0.118 | -0.039 | -0.039 | 0.122 | 0.052 | 0.111 | -0.124 | 0.427 (active) | -0.012 | 0.028 | -0.092 | -0.032 | -0.056 | 0.14 |
| ILKAP (UniProt Q9H0C8) | -0.026 | -0.117 | 0.072 | 0.168 | 0 | 0.08 | 0.082 | 0.063 | 0.071 | 0.07 | -0.135 | -0.343 (active) | 0.127 | 0.077 | -0.071 | -0.052 | 0.086 | 0.023 | -0.085 | -0.064 |
| LONP2 (UniProt Q86WA8) | 0.173 | -0.119 | 0.08 | 0.009 | -0.083 | 0.128 | -0.137 | 0.013 | -0.05 | -0.056 | 0.141 | 0.16 | 0.063 | 0.336 | -0.032 | 0.034 | -0.106 | 0.05 | 0.054 | 0.17 |
| KIF21A isoform 4 (UniProt Q7Z4S6) | 0.051 | -0.067 | -0.003 | -0.043 | 0.106 | -0.045 | 0.014 | -0.025 | 0.069 | 0.104 | 0.073 | -0.019 | 0.038 | 0.066 | -0.037 | -0.121 | 0.013 | 0.033 | 0.054 | 0.076 |
| LMNB2 (UniProt Q03252) | -0.022 | 0.015 | -0.025 | 0.063 | -0.04 | 0.019 | 0.045 | -0.014 | 0.047 | 0.039 | 0.027 | -0.077 | 0.024 | 0.028 | -0.061 | 0.043 | -0.033 | -0.005 | -0.01 | 0.014 |
| LUC7L3 (UniProt O95232) | -0.046 | 0.034 | -0.036 | 0.086 | -0.008 | 0.024 | 0.013 | -0.009 | 0.003 | 0.022 | -0.057 | -0.185 | 0.027 | 0.005 | -0.025 | 0 | -0.031 | 0.004 | -0.009 | -0.074 |
| MCCC2 (UniProt Q9HCC0) | 0.048 | -0.028 | 0.026 | 0.04 | -0.04 | 0.011 | 0.013 | -0.028 | -0.049 | -0.02 | 0.003 | 0.038 | -0.032 | -0.018 | -0.007 | -0.013 | 0.003 | 0.012 | -0.031 | 0.027 |
| KDM3B (UniProt Q7LBC6) | 0.024 | -0.041 | -0.032 | 0.037 | -0.045 | 0.049 | 0.031 | 0.041 | -0.001 | 0.082 | -0.164 | -0.349 (active) | 0.06 | 0.061 | -0.024 | 0.001 | 0.043 | 0.048 | -0.049 | -0.071 |
